# Reference: PubChem BioAssay AID743343 (Broad Institute, 2014)
# Entries with a potency or affinity are not part of this list. A number with no mark means an inactive call. No rule for the calls is given here.
# Tested on: Drosophila melanogaster bursicon receptor LGR2 (rickets)
# Assay: blockers of bursicon-stimulated LGR2 cAMP reporter – cell-based, HEK293, CRE-luciferase reporter, cherry pick, set 2, dose response (AID 743343)
# Settings: bursicon-induced cAMP antagonist; series mostly up to 35 µM; activity change, negative = inhibition: at the top concentration
row,SMILES,"activity change, negative = inhibition"
1,Cc1ccc(NC(=O)c2ncn(CC(=O)N3CCN(c4ccccn4)CC3)n2)cc1C,9.09%
2,CC(C)N(C(=O)Nc1ccc2nsnc2c1)C(C)C,3.17%
3,CCCCC(=O)N(C)c1c(C)nc2ccc(C(=O)N3CCCCC3)cn12,6.84%
4,O=[N+]([O-])c1ccc(-c2cnc(SC(c3ccccc3)c3ccccc3)[nH]2)cc1,-31.3%
5,Cn1cnc(S(=O)(=O)N2C[C@@H](O)COC[C@H]3O[C@H](CC(=O)NC4CCCC4)CC[C@@H]32)c1,-0.782%
6,CCOc1cccc2sc(Nc3nc4ccc(NC(C)=O)cc4s3)nc12,12.2%
7,CCOC(=O)c1c(C)n(C)c2ccc(OCC(O)CNCCc3ccccc3)cc12 (stereo not drawn),-8.99%
8,C[C@@H]1CN([C@H](C)CO)C(=O)c2cc(C#CCN(C)C)cnc2O[C@@H]1CN(C)C(=O)CN1CCOCC1,-6.03%
9,C[C@H](CO)N1C[C@H](C)[C@@H](CN(C)S(=O)(=O)c2cccs2)Oc2c(cccc2N(C)C)C1=O,-16.6%
10,O=C(c1ccc2c(c1)OCCO2)C1CCN(S(=O)(=O)c2ccc(F)cc2)CC1,39.3%
11,O=C(NCc1ccc(F)cc1)c1cc(C2CCCCN2S(=O)(=O)c2cccs2)on1 (stereo not drawn),3.39%
12,COc1ccc(S(=O)(=O)N2CCOCC2)cc1NC(=O)COc1ccc(C)cc1,92.6% [at 16 µM]
13,COc1cc(NC2CCCCC2O)c2nc(-c3ccc(Cl)cc3)ccc2c1 (stereo not drawn),24.1%
14,COc1cccc(-c2ccc(C3[C@@H]4CN(C(=O)C5CC5)C[C@H]3N4)cc2)c1 (stereo partly drawn),0.109%
15,Cc1ccc(S(=O)(=O)N2[C@@H](CO)CO[C@H]2CC(=O)OCc2ccccc2)cc1,-1.23%
16,COc1ccccc1N1CCN(C(=O)c2sc3nc(-c4ccc(F)cc4)cn3c2C)CC1,10.6% [at 16 µM]
17,C[C@H]1CN([C@@H](C)CO)C(=O)c2cc(NC(=O)Nc3ccccc3)ccc2O[C@H]1CN(C)Cc1ccc(-c2ccccc2)cc1,-25%
18,Cc1noc2ncnc(Sc3ccc(Br)cc3)c12,-16.7%
19,CC(=O)c1ccc(S(=O)(=O)N2CCC(NC(=O)Nc3cccc(F)c3)CC2)cc1,17.5%

row,SMILES,"activity change, negative = inhibition"
1,O=C(NCc1ccco1)c1cc(NS(=O)(=O)c2cccc([N+](=O)[O-])c2)ccc1O,42.5%
2,O=C(C[C@H]1CC[C@H](NS(=O)(=O)c2cccc(F)c2)[C@@H](CO)O1)N1CCCCC1,-35.1%
3,COc1ccc(CCNC(=O)C2CCN(S(=O)(=O)c3ccc(Cl)cc3)CC2)cc1OC,38.9%
4,O=C(C[C@H]1C=C[C@@H](NC(=O)C2CCC2)[C@H](CO)O1)NCCCN1CCOCC1,-11.8%
5,C[C@H]1CN([C@@H](C)CO)C(=O)c2cc(C#CCc3ccccc3)cnc2O[C@H]1CN(C)Cc1ccccc1,-26.2%
6,COc1ccc2[nH]c3c(c2c1)CCN1C(=O)N([C@@H](C)C(=O)NCc2ccc(C)cc2)C(=O)[C@]31C,15.9%
7,Cc1ccc(-n2cc(CN(C)Cc3nccn3C)c(-c3cccc(C)c3)n2)cc1,-21.1%
8,C[C@H](CO)N1C[C@H](C)[C@H](CN(C)Cc2ccccc2)Oc2c(NS(=O)(=O)c3cn(C)cn3)cccc2C1=O,-3.04%
9,CCN(C(=O)COC(=O)C12CC3CC(CC(O)(C3)C1)C2)c1c(N)n(Cc2ccccc2)c(=O)[nH]c1=O,16.3%
10,C[C@@H]1CN([C@H](C)CO)C(=O)Cc2cc(NC(=O)CCC(F)(F)F)ccc2O[C@@H]1CN(C)CC1CCCCC1,0.312%
11,CC(=O)Nc1cccc(-c2ccnc3c2CC(C(=O)NCc2cccnc2)O3)c1 (stereo not drawn),15.8%
12,COc1ccccc1CNS(=O)(=O)c1ccc(N2CCCC2)cc1Br,10.3%
13,COc1ccc2c3c([nH]c2c1)[C@H](CO)N(C(C)=O)CC31CCN(C(=O)CN2CCOCC2)CC1,-30.6%
14,Cc1ccc(S(=O)(=O)N2CCCc3nc(-c4ccc(F)cc4)ccc32)cc1,17.7%
15,O=C(CN1CCOc2ccccc21)NCc1ccc(F)cc1,-11.2%
16,CC[C@H](CO)Oc1cc(NCc2ccc(Cl)c(Cl)c2)c2ncn(C(C)C)c2c1,-13.4%
17,COc1cccc(C(=O)Nc2ccc3c(c2)OC[C@@H](C)N(CC2CC2)C[C@H](C)[C@H](OC)CN(C)C3=O)c1,1.05% [at 18 µM]
18,COc1ccccc1CCn1cnc(-c2ccccc2OC)c1C(C)C,-9.99%
19,OC[C@H]1[C@@H](c2ccc(-c3ccc(F)cc3)cc2)[C@@H]2CN(Cc3ccccn3)CCCCN12,-3.26%
